Screening data: PubChem BioAssay, National Center for Advancing Translational Sciences (NCATS)
A selection: hits, their analogues and other compounds. The true share with any hit is near 3.7%.
B2AR arrestin ag – beta-arrestin recruitment by human beta2-adrenergic receptor ligands; 44,000 tested, under 10 active; P07550; HTLA Tango cells, beta-arrestin recruitment, luciferase luminescence, 18 h; Potency, µM (highest dose often 46.1 µM), most hits filed as activators;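 also: potency is read from the fitted curve at half-maximal effect; 0% = DMSO and full agonism = EC100 isoproterenol or metaproterenol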
Target sequence (P07550 whole entry, looked up): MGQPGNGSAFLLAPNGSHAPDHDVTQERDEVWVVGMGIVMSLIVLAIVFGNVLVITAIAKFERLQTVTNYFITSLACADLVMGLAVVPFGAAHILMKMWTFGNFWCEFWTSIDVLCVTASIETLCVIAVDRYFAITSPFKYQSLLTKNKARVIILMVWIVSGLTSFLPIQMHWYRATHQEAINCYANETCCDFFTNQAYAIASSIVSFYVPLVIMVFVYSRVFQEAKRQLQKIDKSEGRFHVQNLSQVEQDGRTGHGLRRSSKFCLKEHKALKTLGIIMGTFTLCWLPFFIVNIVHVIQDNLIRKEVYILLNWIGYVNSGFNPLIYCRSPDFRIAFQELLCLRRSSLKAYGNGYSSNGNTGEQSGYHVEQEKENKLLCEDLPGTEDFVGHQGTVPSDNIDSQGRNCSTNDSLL
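First, Tango cells carrying beta2-AR and beta-arrestin fusions received compound up to 46 microM. After 18 hr at 37 degrees C, luciferase substrate was added for 15 minutes, then luminescence gave %Activity for curve fitting.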
GALC G270D act – enhancers of human galactocerebrosidase G270D mutant activity in cells; 145M-Twi-hGALC-G270D cells (Twitcher mouse brain line with human GALC G270D), HMU-beta-Gal fluorescence, 48 h; 45,000 compounds, 0.1% hits; P54803; Potency, µM (series often up to 57.5 µM), actives largely listed as activators; also: potency is read from the fitted curve at half-maximal effect; 0% is about no effect; nearly all actives have a fitted effect of over 65% in size
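Brain-derived Twitcher mouse 145M-Twi cells stably expressing human GALC-G270D or wild-type GALC, treated live, then residual GALC activity read by fluorescence of HMU-b-Gal substrate (0.1 mM final) in citrate-phosphate buffer pH 5.2 with sodium taurocholate. Signal increase indicates enhancement.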
DRV1 agonist – GPR32 (DRV1) agonism, beta-arrestin recruitment. CHO-K1 GPR32 beta-arrestin PathHunter luminescence, 90 min; zero percent set by DMSO-only wells. O75388. 48,000 compounds, 2.5% hits. AID 1346428. activation, % at 76.9 µM;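 active = activation of at least 60% and not above a set upper limit, about 1 call in 100 departs from these limits; inconclusive = activation of 40% to 60%, or above that upper limit; inactive = activation under 40%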; also: 0% is about no effect
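Agonism was scored as beta-arrestin recruitment to ProLink-fused GPR32 in stably transfected CHO-K1 cells, giving a chemiluminescent beta-Gal signal; compounds were incubated 90 min at 37 °C.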
FH mod – Identification of activators of human fumarate hydratase by quantitative high-throughput screening; AID 1347055, 2019; FH coupled MDH/diaphorase resazurin fluorescence, 15 min; Fumarate hydratase, mitochondrial (Homo sapiens), P07954; 54,000 compounds, 0.22% hits; Potency, µM (doses to about 79.9 µM), without a hit: at the highest dose activity change, negative = inhibition, usual class: inhibitors; also: potency is read from the fitted curve at half-maximal effect; % is scaled to controls: 0 for no effect and ±100 for the full control effect; the screen sought activators but most active calls are inhibition curves; nearly all actives have a fitted effect of over 45% in size
HTT-AS promoter – activators of huntingtin-antisense promoter activity; HEK293 HTT-AS promoter firefly luciferase reporter, 24 h; response scale: percent change from vehicle, -100% = no light; Potency, µM (series often up to 57.5 µM), inactives show at the highest dose activity change, positive = activation, hits mostly activators; 48,000 compounds, 0.24% hits; also: potency is read from the fitted curve at half-maximal effect; nearly all actives have a fitted effect of over 55% in size
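HEK293 luciferase promoter-reporter cells (2,500/well) plated 24 h, then compounds added at up to 57.5 uM final for 24 h at 37 °C. Firefly luminescence by Dual-Glo, normalized to vehicle (0%) and zero RLU (-100%).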
HTT prom inh – inhibitors of huntingtin promoter activity | Potency, µM (doses to about 57.5 µM), for inactives: at the highest dose activity change, negative = inhibition, hits mostly inhibitors | 48,000 compounds, 0.93% hits | HEK293 HTT promoter firefly luciferase reporter, 24 h | AID 1508623; also: potency is read from the fitted curve at half-maximal effect; nearly all actives have a fitted effect of over 50% in size
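HEK293 cells carrying firefly luciferase reporters were seeded at 2,500 per well in Opti-MEM and cultured for 24 h. They were then treated with compounds at up to 57.5 uM final for 24 h at 37 degrees C before Dual-Glo luminescence readout.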
Starred values were filed as active, the others as inactive; i = inactive; ? = inconclusive; / = no result given; [ ] = another dose, or the depositor's remark. Unless noted, calls follow the shape of the dose curve; as a rule, active = well fitted curve in the direction sought with a large enough effect; inconclusive = small, poorly fitted or top-dose-only effect, or another doubt; inactive = no such curve, though single readings can be large; an effect the other way counts as inactive or inconclusive.

SMILES	B2AR arrestin ag	GALC G270D act	DRV1 agonist	FH mod	HTT-AS promoter	HTT prom inh
CC1(C)C(=O)N(CCN2CCC(C(=O)c3ccc(F)cc3)CC2)c2ccccc21	/	/	2.3	0.0%[53.3 µM]	-32.2%	-15.6%
Cc1ccc(NC(=O)c2cccc(N3CCCS3(=O)=O)c2)cc1	i	i	-20.9	-22.0%	?	10.0%
CC1CCN(c2nnc(-n3cccc3CNc3cccc(F)c3)s2)CC1	i	i	-3.8	-17.4%	-71.1%	5.62µM*
COC(=O)CCSCc1ccc(-c2onc(C)c2NC(=O)OC(C)c2ccccc2Cl)cc1 (stereo unspecified)	/	/	/	-11.3%	/	/
Cc1ccc(OCC(=O)Nc2c(Cl)ccc3nsnc23)cc1C	i	i	84.5*	-2.6%	-24.0%	?
C=C1CCC2C(C)(COC3OC(COC(=O)CC(=O)O)C(O)C(O)C3O)CCCC2(C)C1CCC1=CCOC1=O (stereo unspecified)	/	/	/	2.3%[53.3 µM]	/	/
COc1cc(NS(=O)(=O)c2cc(Br)cc3c2N(C(=O)C2CC2)CC3)cc(OC)c1	i	i	3.4	-16.5%	-96.2%	15.8µM*
CC1(C)CC[C@]23CO[C@@]4(CCC5[C@@]6(C)CC[C@H](O[C@@H]7OC[C@H](O[C@@H]8O[C@H](CO)[C@@H](O)[C@H](O)[C@H]8O[C@@H]8OC[C@@H](O)[C@H](O)[C@H]8O)[C@H](O)[C@H]7O)[C@@](C)(CO)C6CC[C@@]5(C)[C@]4(C)CC2=O)[C@@H]3C1 (stereo partly specified)	/	/	/	-0.1%[20.6 µM]	/	/
O=C(Cn1nc(N2CCN(c3ccccc3)CC2)ccc1=O)Nc1ccc(F)cc1F	i	i	-9.3	-13.8%	-11.4%	14.9%
C#CC1(O)CC[C@H]2[C@@H]3CCC4=CCCC[C@@H]4[C@H]3CC[C@@]21C (stereo partly specified)	/	i	105.4*	-16.6%[53.3 µM]	-9.1%	-4.9%
COc1ccc(/C=C/C(=O)O[C@@H]2[C@@H](O)[C@H](C)O[C@@H](OC3C4C=COC(O[C@@H]5O[C@H](CO)[C@@H](O)[C@H](O)[C@H]5O)C4C4(CO)OC34)[C@@H]2O)cc1OC (stereo partly specified)	/	/	/	8.2%[20.6 µM]	/	/
O=C(C1CC1)N1CCN(c2nc3c(Cl)cccc3s2)CC1	i	i	-8.6	2.8%	23.8%	-8.4%
CC[C@@H]1C=C(C)C[C@H](C)C[C@H](OC)[C@H]2O[C@@](O)(C(=O)C(=O)N3CCCC[C@@H]3C(=O)O[C@H](C(C)=C[C@@H]3CC[C@H](Cl)[C@H](OC)C3)[C@H](C)[C@@H](O)CC1=O)[C@H](C)C[C@H]2OC	/	/	/	-16.0%[53.3 µM]	-7.0%	-10.6%
C=C1C(=O)OC2/C=C(\COC(C)=O)CC/C=C(\C=O)CC(OC(=O)C(C)CC)C12 (stereo unspecified)	/	/	/	-0.6%[53.3 µM]	/	/
CCOc1ccc(-c2nc(CSCC(=O)NCCc3ccccc3)c(C)o2)cc1	?	i	-5.9	?	-49.5%	7.08µM*
Cc1cc(=O)n(CC(=O)N2CCN(c3ccccc3F)CC2)c2c1c(C)nn2C	i	i	40.0	1.9%	-54.2%	20µM*
O=C(Nc1ccc2nc(SCC(=O)N3CCCC3)sc2c1)c1ccc(Br)cc1	i	i	-2.7	-2.7%	-17.1%	-15.3%
C/C(=N\O)[C@@H](C)NCC(C)(C)CN[C@H](C)/C(C)=N/O	/	i	118.4*	2.0%[53.3 µM]	-14.0%	-6.1%
O=C(C1CC1)N1CCc2cc(Br)cc(S(=O)(=O)Nc3ccc(F)c(F)c3)c21	i	i	37.6	28.2µM*	-85.7%	?
CC(=O)Nc1cc(-c2nc3ccccc3s2)ccc1C	i	i	1.3	-19.0%	6.31µM*	63.6%
CCN=C1N[C@@H]2[C@@H](O)[C@H](O)[C@@H](CO)O[C@@H]2S1	/	/	/	6.8%	/	/
CC1(C)CC2C3=CCC4[C@@]5(C)CC[C@H](OC6OCC(O)C(OC7OC(CO)C(O)C(O)C7O)C6O)C(C)(C)C5CC[C@@]4(C)[C@]3(C)C[C@H](O)[C@@]2(CO)[C@H](OC(=O)c2ccccc2)C1 (stereo partly specified)	/	/	/	0.0%[20.6 µM]	/	/
c1ccc(-c2ncc(CN3CCN(c4ncccn4)CC3)[nH]2)cc1	/	/	/	-9.7%	/	/
CCOc1ccccc1C1CC(=O)NC(C)=C1C(=O)OCc1ccc(C)cc1 (stereo unspecified)	i	i	60.5*	-21.2%	-33.2%	?
CCOc1ccc(CCNC(=O)c2cc3c(-c4ccc(OC)c(OC)c4)nn(C)c3s2)cc1OCC	i	i	-2.4	?	-51.5%	?
